TRHR agonist = agonists of human TRH receptor | P34981 | TRHR cells, calcium flux fluo-8, FDSS agonist mode | activation, % at 2 µM | 360,000 tested, 0.18% active | AID 493084; in the data active = activation above about 30%
Target sequence (P34981 whole entry, looked up): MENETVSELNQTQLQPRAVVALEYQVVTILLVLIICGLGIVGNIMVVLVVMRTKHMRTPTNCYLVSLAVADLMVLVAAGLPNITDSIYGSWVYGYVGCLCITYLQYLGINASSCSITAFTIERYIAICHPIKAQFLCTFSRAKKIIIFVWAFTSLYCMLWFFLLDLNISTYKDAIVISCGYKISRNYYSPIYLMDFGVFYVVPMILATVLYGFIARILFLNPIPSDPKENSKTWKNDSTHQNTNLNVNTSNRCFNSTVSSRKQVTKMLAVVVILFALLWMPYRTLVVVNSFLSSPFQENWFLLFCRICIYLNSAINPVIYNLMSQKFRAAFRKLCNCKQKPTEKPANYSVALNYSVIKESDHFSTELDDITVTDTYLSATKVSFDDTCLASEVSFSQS
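Fluo-8-loaded TRHR cells; 10 s baseline, compound added, kinetic Ca2+ fluorescence read 1/s, agonist mode.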
TRPML1 agonist = activates the human TRPML1 channel; Q9GZU1; TRPML1-expressing cells, Ca2+ dye fluorescence, FDSS; activation, % (test concentration not listed); 410,000 tested, 0.12% active; in the data active = activation above about 50%; inconclusive = mostly about 30% to 49%
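Agonist activity was taken from a 110 s kinetic Ca2+ dye read on the FDSS after pinning compounds onto TRPML1-DL cells. The cells were seeded at 1,500/well with Tet inducer, incubated about 16 h, then dye-loaded at room temperature.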
KCNH2 3.1 block = inhibitors of human KCNH2 3.1 potassium channel isoform; U2OS KCNH2 3.1, thallium flux FluxOr; hits give low values; activity change, % (tested at about 1.8 µM); 340,000 tested, 0.95% active;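 active = maximum activity change below -70%; inconclusive = maximum activity change from -70% to -50%; inactive = maximum activity change above -50%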;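 also: thallium influx rate constant from kinetic fluorescence after stimulation buffer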
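Kinetic fluorescence (2 min after stimulation buffer) measures Tl+ influx through KCNH2 3.1 expressed by viral transduction in U2OS cells; the rate constant is normalized against DMSO controls serving as positive and negative references.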
TRPML1 inh = human mucolipin-1 channel inhibition; Q9GZU1; TRPML1-inducible cells, Ca2+ dye fluorescence, FDSS; hits give low values; inhibition of EC80 agonist-evoked calcium signal; activity change, negative = inhibition, % (concentration not given with the values); 390,000 tested, 0.02% active; AID 624415; in the data active = activity change below about -50%; inconclusive = between about -30% and that limit;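 also: stimulus is agonist 54-4 at its EC80 concentration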
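TRPML1-DL cells, Tet-induced overnight (~16 h, 37 °C) at 1,500 cells/well, were loaded with Ca8 no-wash dye plus quencher for 45-90 min at room temperature. Compounds were pinned during FDSS kinetic reading; agonist 54-4 at EC80 (4 uM final) then added.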
TRHR enhancer = TRH receptor (human) allosteric enhancement | enhancement, % at 2 µM | 360,000 tested, 0.66% active | TRHR cells, fluo-8 calcium fluorescence, EC20 TRH enhancement | P34981 | AID 493056; in the data active = enhancement above about 30%
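Enhancer read-out: after compound pinning and an initial kinetic agonist-mode read, an EC20 of TRH (10 nM final) was injected and fluo-8 calcium signal (Ex 480/Em 530) followed at 1 s/cycle for 100 cycles in TRHR-expressing cells.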
hERG WT inh = blocks the wildtype human KCNH2 potassium channel; Q12809; U2OS, BacMam KCNH2, thallium flux FluxOr; hits give low values; activity change, % at 1.84 µM; 340,000 tested, 0.37% active; AID 720551;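 active = maximum activity change below -70%; inconclusive = maximum activity change between -70% and -50%; inactive = maximum activity change above -50%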
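U2OS cells were transduced with wild-type KCNH2 virus (2.03 x 10^8 / mL) for 4 h at room temperature, then cultured overnight at 37 C. Thallium flux was read with FluxOr dye. Rate constants were normalized to DMSO controls.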
Each line names hits and unclear results; the compound was inactive in the other large screens. In the library only some 1.7% were active in any assay of this set; here they are far more common.

COc1ccc(NC(=O)CSc2nnc(C)s2)cc1S(=O)(=O)N1CCOCC1	none
O=C(CN1CCN(S(=O)(=O)c2ccc(Cl)cc2)CC1)Nc1ccc2c(c1)CCC2	none (no result: KCNH2 3.1 block)
COc1cc(NC(=O)c2cccc(Br)c2)nc(OC)n1	TRHR enhancer 34
COc1ccc(C2C(C(=O)c3ccco3)=C(O)C(=O)N2c2nnc(C)s2)cc1 (centres undefined)	none
COc1ccc(CN(Cc2ccccc2)C(=O)C2CC2)cc1COc1ccc(NC(C)=O)cc1	none (no result: TRHR agonist, KCNH2 3.1 block, TRPML1 inh, TRHR enhancer, hERG WT inh)
COC(=O)c1ccc(CSc2nnc(-c3ccncc3)n2Cc2ccccc2)o1	KCNH2 3.1 block -173, hERG WT inh -199
COC(=O)c1ccc(Cl)c(-c2ccc(/C=N/NC(=O)Nc3ccccc3)o2)c1	TRHR enhancer 31
O=[N+]([O-])c1ccc(N=Cc2sc3ccccc3c2O)cc1	none
O=C(O)c1ccccc1C(=O)Nc1ccc(Nc2ccc([N+](=O)[O-])cc2[N+](=O)[O-])cc1	TRHR enhancer 35
Cn1c(Cl)c(/C=N/OC(=O)C2CC2)c2ccccc21	KCNH2 3.1 block -92
CCOC(=O)C(NC(=O)Nc1ccc(F)cc1F)(Oc1ccccc1)C(F)(F)F (centres undefined)	KCNH2 3.1 block inconclusive, TRHR enhancer 31.5
COc1ccc(OCCN2CCN(C(=O)c3ccc(OC(F)F)c(OC)c3)CC2)cc1	KCNH2 3.1 block -75.9
C#Cc1ccc(CN2CCC(Oc3cc(C(=O)NC4CC4)ccc3OC)CC2)cc1	KCNH2 3.1 block -103, hERG WT inh -99
CCOC(=O)c1c(C)[nH]sc1=S	TRHR enhancer 33
CC(C)N(Cc1ccccc1)C(=O)CN1C(=O)CSc2ccc(S(=O)(=O)N3CCCC3)cc21	none (no result: KCNH2 3.1 block, hERG WT inh)
Cc1ccc2nc(-c3ccc(-c4cccc(Cl)c4)cc3)c(NCc3ccccc3)n2c1	KCNH2 3.1 block -78
CCN1CCN(c2ccc(S(=O)(=O)N3CCCCC3)cc2NC(=O)COc2cc(C)ccc2Cl)CC1	KCNH2 3.1 block -83
COc1ccc(/C=C(/NC(=O)c2ccccc2)C(=O)NCCCn2ccnc2)cc1OC	none
COc1ccc(-c2csc3nc(C(C)(C)C)oc(=O)c23)cc1OC	none
CN(C)c1ccc(CNC(=O)C2(C)Cc3c(-c4cccc(C(F)(F)F)c4)ccnc3O2)cc1 (centres undefined)	none (no result: TRHR agonist, KCNH2 3.1 block, TRPML1 inh, TRHR enhancer, hERG WT inh)
O=c1[nH]c(N2CCN(c3ccccc3)CC2)nc2c1CCC2	none
O=C(Nc1ccc(CN2CCOCC2)cc1)c1ccc(-c2ccc(Br)cc2)o1	KCNH2 3.1 block -103
CN1CCc2c(sc3c2C(=O)NC(c2ccc(OC(=O)c4ccccc4)cc2)N3)C1 (centres undefined)	none (no result: KCNH2 3.1 block, hERG WT inh)
CCOC(=O)C1=C(CN(C)Cc2ccccc2)NC(=O)NC1c1ccc(OC(C)C)cc1 (centres undefined)	none (no result: KCNH2 3.1 block, hERG WT inh)
CCN(CC)c1ccc2cc(-c3nnc(Nc4ccc(C)cc4)s3)c(=O)oc2c1	TRHR agonist 159, TRPML1 agonist 67 (no result: KCNH2 3.1 block, hERG WT inh)
CC(=O)N1c2ccc(S(=O)(=O)NCCC(=O)NC3CCCCCC3)cc2CC1C (centres undefined)	none
CCOC(=O)c1c(-c2ccc(C)cc2)csc1NC(=O)c1cc2ccccc2oc1=O	KCNH2 3.1 block -122
CCOC(=O)C1(Cc2cccc(OC)c2)CCCN(Cc2cc(OC)c(O)c(OC)c2)C1 (centres undefined)	KCNH2 3.1 block -193, hERG WT inh -134
CC(=O)Nc1ccc(C(=O)Nc2ccc3c(c2)OCO3)cc1	none
C/C(=N/NC(=O)C1CCCN1C(=O)c1ccc([N+](=O)[O-])cc1)c1ccc(Br)cc1 (centres undefined)	TRHR enhancer 35 (no result: KCNH2 3.1 block)
CCCCNc1nc2cccnc2s1	KCNH2 3.1 block -130
CCOC1=C/C(=C/c2c(N)n3nc(S(=O)(=O)CC)sc3nc2=O)C=CC1=O	TRHR agonist 33 (no result: hERG WT inh)
OC(CN1CCN(C(c2ccccc2)c2ccccc2)CC1)c1ccccc1 (centres undefined)	none (no result: TRPML1 agonist, TRPML1 inh)
